Measurements published in PubChem BioAssay (Tox21).
Several values for one entry are separate records, joined by “and”; a condition that tells them apart may be missing. Equal values may be shown once. Records with an inconclusive call do not appear. Entries that show only a call come without a potency. Activity calls are given as the source filed them. Unless noted, calls follow the shape of the dose curve; as a rule, active = well fitted curve in the direction sought with a large enough effect in the repeat runs; inconclusive = weak or mixed curves; inactive = no such curve, though single readings can be large; an effect the other way counts as inactive or inconclusive.

What was measured:
[1] = qHTS assay to identify small molecule antagonists of the estrogen receptor beta (ER-beta) signaling pathway - cell viability counter screen (AID 1259382);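 also: HEK293T cells carrying ER-beta-UAS-bla reporter stimulated with estradiol; series mostly up to about 92 µM; nearly all actives have a fitted effect of over 55% in size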
Procedure, shortened: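 Cells: ER-beta-UAS-bla HEK293T, 2,000/well, 2% CS-FBS, 6 hr settle. Cpd + E2 (1nM final), 16 hr, 37C/5% CO2. Bla FRET substrate 2 hr RT, then CellTiter-Glo 30 min RT, luminescence.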

[2] = target: Estrogen receptor (Homo sapiens) (UniProt P03372); experiment: qHTS assay to identify small molecule agonists of the estrogen receptor alpha (ER-alpha) signaling pathway in the presence of an antagonist (AID 1259383; calls by dose curve; also: top concentration of the series differs between compounds; nearly all actives have a fitted effect of over 15% in size)
Estrogen receptor (Homo sapiens), sequence (P03372 whole entry, looked up): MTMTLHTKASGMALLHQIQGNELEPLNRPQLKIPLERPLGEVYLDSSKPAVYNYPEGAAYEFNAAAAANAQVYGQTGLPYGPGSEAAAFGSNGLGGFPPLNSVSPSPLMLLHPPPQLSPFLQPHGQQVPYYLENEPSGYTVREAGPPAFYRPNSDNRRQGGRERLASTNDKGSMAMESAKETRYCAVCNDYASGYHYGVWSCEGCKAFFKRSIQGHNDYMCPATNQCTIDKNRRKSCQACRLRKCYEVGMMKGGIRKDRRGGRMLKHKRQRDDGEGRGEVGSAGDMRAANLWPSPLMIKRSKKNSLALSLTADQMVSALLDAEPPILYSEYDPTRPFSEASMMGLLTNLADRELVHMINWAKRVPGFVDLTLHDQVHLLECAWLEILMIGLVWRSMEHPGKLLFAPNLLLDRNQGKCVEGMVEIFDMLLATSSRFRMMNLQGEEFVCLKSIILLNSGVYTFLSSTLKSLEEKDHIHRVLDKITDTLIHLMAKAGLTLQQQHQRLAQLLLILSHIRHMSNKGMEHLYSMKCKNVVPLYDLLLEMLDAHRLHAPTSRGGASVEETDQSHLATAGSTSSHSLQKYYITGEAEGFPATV
Procedure, shortened: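 VM7Luc4E2, endog. ER-alpha + 4×ERE-luc; charcoal-stripped FBS, phenol red-free, 5 d; 24hr plating; +10.0nM ICI-182,780 (final); cpds 15 conc, 22hr, 37C/5% CO2; ONE-Glo luminescence.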

[3] = qHTS assay to identify small molecule agonists or antagonists of the thyroid stimulating hormone receptor (TSHR) signaling pathway - wild type cell line counter screen (AID 1259384; calls by dose curve)
Procedure, shortened: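 Wild-type Hek293 cells, 800/well, 18 h at 37C, then compound with Ro20-1724 for 30 min RT. cAMP by HTRF (cAMP-d2/anti-cAMP cryptate), 1 h RT, fluorescence read. 15 concentrations, triplicates.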

[4] = qHTS assay to identify small molecule agonists of the estrogen receptor alpha (ER-alpha) signaling pathway in the presence of an antagonist - cell viability counter screen (AID 1259386);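 also: series mostly up to about 92 µM; cells exposed to compounds for 22 h at 37 °C before the viability read; nearly all actives have a fitted effect of over 30% in size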
Procedure, shortened: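 VM7Luc4E2, stripped-serum pre-culture 5 d; 24hr plating; +ICI-182,780 10.0nM final; cpds 15 conc, 22hr, 37C/5% CO2; CellTiter-Fluor added at 21hr, fluorescence 1hr later.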

[5] = target: Progesterone receptor (Homo sapiens) (UniProt P06401); experiment: qHTS assay to identify small molecule agonists of the progesterone receptor (PR) signaling pathway (AID 1346784; calls by dose curve; also: nearly all actives have a fitted effect of over 30% in size)
Progesterone receptor (Homo sapiens), sequence (P06401 whole entry, looked up): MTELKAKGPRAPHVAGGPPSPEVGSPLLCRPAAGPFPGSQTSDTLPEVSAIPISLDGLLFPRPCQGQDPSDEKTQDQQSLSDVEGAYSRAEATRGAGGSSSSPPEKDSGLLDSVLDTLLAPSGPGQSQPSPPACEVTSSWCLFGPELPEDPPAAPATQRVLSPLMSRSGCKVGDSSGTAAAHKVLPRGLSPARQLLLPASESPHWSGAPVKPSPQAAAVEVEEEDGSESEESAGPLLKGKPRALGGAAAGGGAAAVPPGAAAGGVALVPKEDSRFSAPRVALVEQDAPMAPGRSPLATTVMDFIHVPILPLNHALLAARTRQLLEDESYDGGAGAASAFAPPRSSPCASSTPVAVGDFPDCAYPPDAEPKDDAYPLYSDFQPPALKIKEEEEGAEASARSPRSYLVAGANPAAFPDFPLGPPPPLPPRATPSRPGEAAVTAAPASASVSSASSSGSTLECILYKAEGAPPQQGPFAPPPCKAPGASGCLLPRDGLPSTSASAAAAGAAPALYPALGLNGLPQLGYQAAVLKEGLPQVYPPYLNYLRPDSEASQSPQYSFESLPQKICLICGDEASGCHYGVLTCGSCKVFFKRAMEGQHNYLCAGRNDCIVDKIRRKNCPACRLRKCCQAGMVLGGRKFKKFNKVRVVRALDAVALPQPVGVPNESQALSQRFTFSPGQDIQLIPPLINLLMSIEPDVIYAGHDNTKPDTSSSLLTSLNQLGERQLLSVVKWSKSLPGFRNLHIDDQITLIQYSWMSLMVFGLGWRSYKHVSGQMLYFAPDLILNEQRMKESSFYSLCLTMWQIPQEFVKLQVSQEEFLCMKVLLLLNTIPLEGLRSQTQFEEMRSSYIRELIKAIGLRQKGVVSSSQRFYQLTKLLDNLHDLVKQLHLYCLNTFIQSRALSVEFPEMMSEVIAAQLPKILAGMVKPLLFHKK
Procedure, shortened: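 PR-UAS-bla HEK 293T cells carrying a UAS-driven beta-lactamase reporter were seeded in medium with 2% charcoal-stripped FBS, preincubated 6 hr at 37C, then exposed to compounds in DMSO for 16 hr; agonism was read by LiveBLAzer B/G FRET fluorescence.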

[6] = target: Progesterone receptor (Homo sapiens) (UniProt P06401); experiment: qHTS assay to identify small molecule antagonists of the progesterone receptor (PR) signaling pathway (AID 1346795; active = well fitted inhibition curve with a large enough effect in the signal ratio in the repeat runs, not every such curve was filed as active; the % refers to the signal ratio; also: potency is read from the fitted curve at half-maximal effect)
Procedure, shortened: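 PR-UAS-bla HEK293T cells carrying a UAS-driven beta-lactamase reporter were plated in medium with 2% charcoal-stripped FBS and rested 6 hr at 37C. Compounds were added with 1 nM R5020 (final) for 16 hr, then FRET substrate loaded 2 hr at room temperature.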

[7] = qHTS assay to identify small molecule antagonists of the progesterone receptor (PR) signaling pathway - cell viability counter screen (AID 1346798); also: series mostly up to about 92 µM; nearly all actives have a fitted effect of over 50% in size
Procedure, shortened: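 PR-UAS-bla HEK293T cells in medium with 2% charcoal-stripped FBS were treated with compounds plus R5020 for 16 hr at 37C. Cell viability was then read by CellTiter-Glo luminescence after 30 min at room temperature in the same wells.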

[8] = qHTS assay to identify small molecule agonists of the progesterone receptor (PR) signaling pathway - cell viability counter screen (AID 1346799; calls by dose curve; also: nearly all actives have a fitted effect of over 45% in size)
Procedure, shortened: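 PR-UAS-bla HEK293T cells, 3,000 per well in medium with 2% charcoal-stripped FBS, were preincubated 6 hr at 37C, then exposed to compounds for 16 hr; viability was read as CellTiter-Glo luminescence after 30 min at room temperature.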

[9] = qHTS assay to identify small molecule antagonists of the TGF-beta/Smad signaling pathway - cell viability counter screen (AID 1346824); also: nearly all actives have a fitted effect of over 50% in size
Procedure, shortened: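 SBE-bla HEK 293T cells, incubated overnight, then compound plus 0.25 ng/mL TGF-beta1 (stock added) for 5 hr at 37 C. Viability was read in the same wells by CellTiter-Glo luminescence after 30 min at room temperature.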

[10] = target: Thyrotropin receptor (Homo sapiens) (UniProt P16473); experiment: qHTS assay to identify small molecule antagonists of the thyroid stimulating hormone receptor (TSHR) signaling pathway (AID 1259385; calls by dose curve; also: nearly all actives have a fitted effect of over 20% in size)
Thyrotropin receptor (Homo sapiens), sequence (P16473 whole entry, looked up): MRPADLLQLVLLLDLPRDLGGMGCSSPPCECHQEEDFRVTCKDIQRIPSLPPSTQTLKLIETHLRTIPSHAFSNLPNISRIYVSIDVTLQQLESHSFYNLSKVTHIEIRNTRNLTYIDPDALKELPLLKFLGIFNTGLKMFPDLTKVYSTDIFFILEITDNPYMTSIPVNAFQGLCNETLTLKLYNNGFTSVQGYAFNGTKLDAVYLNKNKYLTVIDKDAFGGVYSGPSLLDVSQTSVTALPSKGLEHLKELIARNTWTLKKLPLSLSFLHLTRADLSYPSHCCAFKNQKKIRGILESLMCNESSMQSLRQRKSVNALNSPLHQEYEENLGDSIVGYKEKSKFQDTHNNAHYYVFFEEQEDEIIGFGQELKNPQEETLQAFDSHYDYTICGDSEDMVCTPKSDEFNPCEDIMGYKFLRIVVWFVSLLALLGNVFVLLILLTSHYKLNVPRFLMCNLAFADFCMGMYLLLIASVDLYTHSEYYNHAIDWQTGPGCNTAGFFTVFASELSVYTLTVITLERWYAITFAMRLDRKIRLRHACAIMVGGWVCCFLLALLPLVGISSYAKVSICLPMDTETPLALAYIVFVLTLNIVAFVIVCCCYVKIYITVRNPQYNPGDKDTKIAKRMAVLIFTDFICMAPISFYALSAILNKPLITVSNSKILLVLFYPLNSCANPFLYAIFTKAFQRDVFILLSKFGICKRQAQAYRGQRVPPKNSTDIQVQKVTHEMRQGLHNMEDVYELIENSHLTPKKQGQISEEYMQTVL
Procedure, shortened: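 TSHR-HEK293 cells (800/well) plated 18 h, then compounds with Ro20-1724 and TSH at 1.5 ng/mL final, 30 min at room temperature. cAMP quantified by HTRF (cAMP-d2/anti-cAMP-cryptate, 1 h); 15 concentrations in triplicate.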

SMILES | Potency [1] | Potency [2] | outcome [3] | outcome [4] | outcome [5] | Potency [6] | Potency [7] | Potency [8] | Potency [9] | Potency [10]
CC(C#N)CCC#N (stereo not given) | inactive | inactive | inactive | inactive | inactive | inactive | inactive | inactive | inactive | –
c1ccc(-c2ccccc2)cc1 | inactive | inactive | – | inactive | inactive | – | inactive | inactive | inactive | –
C=CC(N)=O | inactive | inactive | inactive | inactive | – | – | inactive | inactive | inactive | inactive
CCCCCOC(=O)c1ccccc1C(=O)OCCCCC | inactive | inactive | – | inactive | inactive | – | inactive | inactive | inactive | inactive
O=C1CCCN1 | inactive | inactive | inactive | inactive | inactive | inactive | inactive | inactive | inactive | inactive
CC(=O)C=C(C)C | inactive | inactive | – | inactive | inactive | inactive | inactive | inactive | inactive | inactive
CCN(CC)c1ccccc1 | inactive | inactive | – | inactive | – | inactive | inactive | inactive | inactive | –
CC(Br)C(=O)O (stereo not given) | inactive | inactive | – | inactive | inactive | inactive | inactive | inactive | inactive | –
Cc1ccc(N)cc1Cl | inactive | inactive | – | inactive | inactive | inactive | inactive | inactive | inactive | inactive
COc1ccc2c3c1O[C@H]1[C@@H](O)C=C[C@H]4[C@@H](C2)N(C)CC[C@@]341 | inactive | inactive | – | inactive | inactive | inactive | inactive | inactive | inactive | –
Cc1ccccc1O | inactive | inactive | inactive | inactive | – | inactive | inactive | inactive | inactive | inactive
COC(=O)c1ccccc1C(=O)OC | inactive | inactive | inactive | inactive | inactive | inactive | inactive | inactive | inactive | inactive
[N-]=[N+]=[N-] | inactive | inactive | inactive | inactive | inactive | inactive | inactive | inactive | inactive | –
Nc1ccccc1C(=O)O | inactive | inactive | – | inactive | – | inactive | inactive | inactive | inactive | inactive
CCNc1nc(NC(C)(C)C)nc(SC)n1 | inactive | inactive | inactive | inactive | – | 47.9 µM (active) | – | inactive | inactive | inactive
CCCN(CCC)c1c([N+](=O)[O-])cc(C(F)(F)F)cc1[N+](=O)[O-] | inactive | inactive | inactive | inactive | – | inactive | inactive | inactive | inactive | inactive
CC1C=[C-]C=C1.[C-]#[O+].[C-]#[O+].[C-]#[O+].[Mn] | inactive | inactive | inactive | inactive | inactive | inactive | inactive | inactive | inactive | inactive
O=[N+]([O-])c1ccc([As](=O)(O)O)cc1 | inactive | inactive | inactive | inactive | inactive | inactive | inactive | inactive | inactive | –
CON(C)C(=O)Nc1ccc(Cl)c(Cl)c1 | inactive | inactive | inactive | inactive | inactive | – | inactive | – | inactive | –
Cc1cccc([N+](=O)[O-])c1 | inactive | inactive | inactive | inactive | – | inactive | inactive | inactive | inactive | inactive
CCOP(=S)(OCC)Oc1cnc2ccccc2n1 | inactive | inactive | – | inactive | – | inactive | inactive | inactive | inactive | inactive
Cc1[nH]c(=O)n(C(C)(C)C)c(=O)c1Cl | inactive | inactive | inactive | inactive | – | inactive | inactive | inactive | inactive | –
CC(C)=C[C@@H]1[C@@H](C(=O)OCc2coc(Cc3ccccc3)c2)C1(C)C | inactive | inactive | – | inactive | inactive | inactive | inactive | inactive | inactive | –
CCC[CH2][Sn]([Cl])([Cl])[Cl] | inactive | inactive | – | inactive | inactive | inactive | inactive | inactive | inactive | –
[O-][Cl+2]([O-])O | inactive | inactive | – | inactive | inactive | inactive | inactive | inactive | inactive | inactive
CC(C)C1(C)N=C(c2nc3ccccc3cc2C(=O)O)NC1=O (stereo not given) | inactive | inactive | – | inactive | inactive | inactive | inactive | inactive | inactive | inactive

SMILES | Potency [1] | Potency [2] | outcome [3] | outcome [4] | outcome [5] | Potency [6] | Potency [7] | Potency [8] | Potency [9] | Potency [10]
COC(=O)NC(=S)Nc1ccccc1NC(=S)NC(=O)OC | inactive | inactive | – | inactive | – | inactive | inactive | inactive | inactive | inactive
CCOP(=S)(OCC)SCCSCC | inactive | – | inactive | inactive | inactive | inactive | inactive | inactive | – | inactive
Clc1ccc(Cl)cc1 | inactive | inactive | – | inactive | inactive | inactive | inactive | inactive | inactive | –
CCCN(CCC)N=O | inactive | inactive | inactive | inactive | – | inactive | inactive | inactive | inactive | –
Cn1cc(-c2ccccc2)c(=O)c(-c2cccc(C(F)(F)F)c2)c1 | inactive | inactive | – | – | inactive | inactive | inactive | inactive | inactive | –
Cc1ccc(N)cc1N | inactive | inactive | – | inactive | inactive | inactive | inactive | inactive | inactive | –
O=c1n(Cl)c(=O)n(Cl)c(=O)n1Cl | inactive | inactive | – | inactive | inactive | inactive | inactive | inactive | inactive | inactive
c1ccc(OP(Oc2ccccc2)Oc2ccccc2)cc1 | inactive | inactive | – | inactive | – | inactive | inactive | inactive | inactive | –
O=[N+]([O-])c1ccccc1 | inactive | inactive | inactive | inactive | inactive | inactive | inactive | inactive | inactive | inactive
Cc1ccc([N+](=O)[O-])cc1C | inactive | inactive | inactive | inactive | inactive | inactive | inactive | inactive | inactive | inactive
c1cc2c3c(cccc3c1)CC2 | inactive | – | inactive | inactive | – | inactive | inactive | inactive | inactive | inactive
O=[N+]([O-])c1ccc(Oc2ccc(Cl)cc2Cl)cc1 | inactive | – | inactive | inactive | inactive | 15.4 µM (active) and 9.69 µM (active) | – | inactive | inactive | inactive
Clc1ccccc1Cl | inactive | – | inactive | inactive | – | inactive | inactive | inactive | inactive | inactive
NCC(O)c1ccc(O)cc1 (stereo not given) | inactive | – | inactive | inactive | inactive | inactive | inactive | inactive | inactive | –
CC(C)C#N | inactive | – | inactive | inactive | inactive | inactive | inactive | inactive | inactive | –
c1ccc2c(c1)oc1ccccc12 | inactive | – | inactive | inactive | inactive | inactive | inactive | inactive | inactive | inactive
O=c1[nH]c(=O)[nH]c(=O)[nH]1 | inactive | – | inactive | inactive | inactive | inactive | inactive | inactive | inactive | inactive
CCCCCCCCCCCC#N | inactive | – | inactive | inactive | inactive | inactive | inactive | inactive | inactive | –
Clc1cccc(Cl)c1Cl | inactive | – | inactive | inactive | – | inactive | inactive | inactive | inactive | –
ClCCBr | inactive | – | inactive | inactive | inactive | inactive | inactive | inactive | inactive | inactive
c1ccc2c(c1)Oc1ccccc1O2 | inactive | – | inactive | inactive | inactive | inactive | inactive | inactive | inactive | inactive
CN(C)CCO | inactive | – | inactive | inactive | – | inactive | inactive | inactive | inactive | inactive
C#CC(C)(C)NC(=O)c1cc(Cl)cc(Cl)c1 | inactive | – | inactive | inactive | inactive | inactive | inactive | inactive | inactive | –
CNC(=O)Oc1ccccc1OC(C)C | inactive | – | inactive | inactive | inactive | inactive | inactive | inactive | inactive | –
CC(C)(C)C(O)(CCc1ccc(Cl)cc1)Cn1cncn1 (stereo not given) | inactive | – | inactive | inactive | inactive | 17.4 µM (active) and 24.3 µM (active) | – | – | inactive | –
